# Structures can show the parent of a compound that is named as a salt.
# Tested on: Saccharomyces cerevisiae BY4741 SeMeCo community
# Test: z-score of subpopulation abundance vs DMSO median, subpopulation auxotrophic for LM; higher = larger share of this subpopulation than in DMSO controls
# Details: 10 µM; 24 h; SM minimal medium; subpopulation (auxotrophy): LM
# Description: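 Fluorescent four-plasmid SeMeCo (self-establishing metabolically cooperating S. cerevisiae BY4741 community; plasmids pH-mRuby2, pL-mWasabi, pU-eCFP, pM-TagRFP657) was grown 24 h in minimal SM medium with each Selleck FDA-approved drug at 10 µM in 384-well plates. Cells were fixed and imaged by high-content confocal microscopy. For each auxotrophic subpopulation (and the prototroph), a z-score gives the deviation from the DMSO vehicle-control population median.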
row,SMILES,z-score of subpopulation abundance
1,COc1ccc2[nH]cc(CCN)c2c1 [5-Methoxytryptamine],0.28
2,CC[C@@H](C(N)=O)N1CCCC1=O [Levetiracetam],-0.55
3,NCCc1c[nH]c2ccc(O)cc12 [Serotonin HCl],-1.09
4,O=[N+]([O-])C(Br)(CO)CO [Bronopol],-0.89
5,CC1(C)SC2C(N)C(=O)N2C1C(=O)O (stereo not given) [6-Aminopenicillanic acid],0.56
6,CN[C@@H]1[C@@H](O)[C@@H](O[C@@H]2[C@@H](O)[C@H](O[C@H]3O[C@H]([C@@H](C)O)[C@@H](O)[C@H](O)[C@H]3N)[C@@H](N)C[C@H]2N)OC[C@]1(C)O [Geneticin (G418 Sulfate)],0.61
7,C[C@@H]1CC[C@H]2[C@@H](C)C(=O)O[C@@H]3O[C@@]4(C)CC[C@@H]1[C@]32OO4 [Artemisinin],-1.74
8,CN1c2ccccc2C(NCCCCCCC(=O)O)c2ccc(Cl)cc2S1(=O)=O (stereo not given) [Tianeptine sodium],-0.12
9,CC[N+](C)(CC)CCOC(=O)C(O)(c1ccccc1)c1ccccc1 [Methylbenactyzine Bromide],-0.89
10,COc1ccc(C(CN(C)C)C2(O)CCCCC2)cc1 (stereo not given) [Venlafaxine HCl],0.27
11,CNC1CC(N)C(O)C(OC2OC(CO)C(O)C3OC4(OC(C(N)CO)C(O)C(O)C4O)OC23)C1O (stereo not given) [Hygromycin B],-0.12
12,CCCN1C[C@H](CSC)C[C@@H]2c3cccc4[nH]cc(c34)C[C@H]21 [Pergolide Mesylate],-0.22
13,CC(=O)OCC1=C(C(=O)O)N2C(=O)C(N)C2SC1 (stereo not given) [7-Aminocephalosporanic acid],-0.28
14,CC(NC(C)(C)C)C(=O)c1cccc(Cl)c1 (stereo not given) [Amfebutamone (Bupropion) HCl],-0.59
15,COc1ccc2c3c([nH]c2c1)C(C)=NCC3 [Harmaline],4.83
16,COc1ccc(C(CN(C)C)C2(O)CCCCC2)cc1 (stereo not given) [Venlafaxine],-0.51
17,CCOC(=O)Nc1ccc(NCc2ccc(F)cc2)cc1N [Retigabine],-0.12
18,C[CH2][Hg][S]c1ccccc1C(=O)[O-].[Na+] [Thimerosal],13.9
19,O=c1cccc2n1C[C@@H]1CNC[C@H]2C1 [Cytisine],-0.02
20,C[N+]1(C)[C@@H]2C[C@@H](OC(=O)[C@H](CO)c3ccccc3)C[C@H]1[C@@H]1O[C@@H]12 [Methscopolamine],-0.56

row,SMILES,z-score of subpopulation abundance
1,N[C@@H]1C[C@H]1c1ccccc1 [Tranylcypromine (2-PCPA) HCl],-0.94
2,Nc1ccncc1 [4-Aminopyridine],0.74
3,C=CCN1C[C@H](C(=O)N(CCCN(C)C)C(=O)NCC)C[C@@H]2c3cccc4[nH]cc(c34)C[C@H]21 [Cabergoline],-0.31
4,Oc1cc(Cl)ccc1Oc1ccc(Cl)cc1Cl [Triclosan],-2.25
5,CC[C@@]1(O)C(=O)OCc2c1cc1n(c2=O)Cc2cc3ccccc3nc2-1 [Camptothecin],-0.25
6,CC[C@H]1CN2CC[C@]3(C(=O)Nc4ccccc43)[C@@H]2C[C@@H]1/C(=C\OC)C(=O)OC [Rhynchophylline],-0.11
7,CCN(CC)CCOC(=O)C(O)(c1ccccc1)c1ccccc1 [Benactyzine hydrochloride],0.4
8,C=C[C@H]1CN2CC[C@H]1C[C@H]2[C@H](O)c1ccnc2ccccc12 [Cinchonidine],-0.08
9,Oc1cccc2cccnc12 [8-Hydroxyquinoline],-0.41
10,C=CC[C@]1(O)CC[C@H]2[C@@H]3CCC4=CC(=O)CCC4=C3C=C[C@@]21C [Altrenogest],0.15
11,CC[C@H]1[C@@H]2C[C@H]3[C@@H]4N(C)c5ccccc5[C@]45C[C@@H]([C@@H]2[C@H]5O)N3[C@@H]1O [Ajmaline],-0.31
12,"NCC(O)c1ccc(O)cc1 (racemic) [(+,-)-Octopamine HCl]",0
13,CN(C)[C@@H]1C(=O)C(C(N)=O)=C(O)[C@@]2(O)C(=O)C3=C(O)c4c(O)cccc4[C@@](C)(O)[C@H]3[C@H](O)[C@@H]12 [Oxytetracycline Dihydrate],-0.49
14,CN[C@@H]1[C@@H](O)[C@@H](O[C@@H]2[C@@H](O)[C@H](O[C@H]3O[C@H](CN)CC[C@H]3N)[C@@H](N)C[C@H]2N)OC[C@]1(C)O.CN[C@@H]1[C@@H](O)[C@@H](O[C@@H]2[C@@H](O)[C@H](O[C@H]3O[C@H]([C@@H](C)N)CC[C@H]3N)[C@@H](N)C[C@H]2N)OC[C@]1(C)O.CN[C@@H]1[C@@H](O)[C@@H](O[C@@H]2[C@@H](O)[C@H](O[C@H]3O[C@H]([C@@H](C)NC)CC[C@H]3N)[C@@H](N)C[C@H]2N)OC[C@]1(C)O [Gentamicin Sulfate],-0.12
15,CC(C)N(CCC(C(N)=O)(c1ccccc1)c1ccccn1)C(C)C (stereo not given) [Disopyramide],1.31
16,CN(C)C(=O)Oc1cccc([N+](C)(C)C)c1 [Neostigmine Bromide],0.26
17,CCC1=C[C@H]2CN3CCc4c([nH]c5ccccc45)[C@](C(=O)OC)(C2)[C@H]13 [Catharanthine],-0.74
18,C=CN1CCCC1=O.II [Povidone iodine],-0.46
19,CN(C)[C@@H]1C(=O)C(C(N)=O)=C(O)[C@@]2(O)C(=O)C3=C(O)c4c(O)cccc4[C@@](C)(O)[C@H]3C[C@@H]12 [Tetracycline HCl],-0.24
20,CC(C)(O)C(Cl)(Cl)Cl [Chlorobutanol],0.13
